This is an account of results in PubChem BioAssay AID720633 (The Scripps Research Institute Molecular Screening Center, 2013).

The other results are listed elsewhere or left out. Unmarked numbers belong to inactive results.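 How the source made its calls: active means inhibition above the cutoff, the mean of compounds lying between the control bounds plus 3 SD of those compounds (cut at about 17% in these data); inactive means the rest.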

The target in this experiment is Fibrinogen beta chain (Homo sapiens) (UniProt P02675). The experiment is described as follows: fibrin DD(E) probe displacement, second cyclic peptide – biochemical, fluorescence polarization, human fibrin, counter-screen for fibrin DD(E)-Tn7 binding project, confirmation (AID 720633).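 Further: 0% = median of compound sample wells and 100% = excess unlabeled Aha-Tn7 peptide.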 The conditions noted are these: TRITC-Tn7 probe displacement, at 8.3 µM, active compounds read high. In general terms: Polarisation of emitted light reports the rotation of a fluorescent probe.
Sequence of Fibrinogen beta chain (Homo sapiens) (P02675 whole entry, looked up): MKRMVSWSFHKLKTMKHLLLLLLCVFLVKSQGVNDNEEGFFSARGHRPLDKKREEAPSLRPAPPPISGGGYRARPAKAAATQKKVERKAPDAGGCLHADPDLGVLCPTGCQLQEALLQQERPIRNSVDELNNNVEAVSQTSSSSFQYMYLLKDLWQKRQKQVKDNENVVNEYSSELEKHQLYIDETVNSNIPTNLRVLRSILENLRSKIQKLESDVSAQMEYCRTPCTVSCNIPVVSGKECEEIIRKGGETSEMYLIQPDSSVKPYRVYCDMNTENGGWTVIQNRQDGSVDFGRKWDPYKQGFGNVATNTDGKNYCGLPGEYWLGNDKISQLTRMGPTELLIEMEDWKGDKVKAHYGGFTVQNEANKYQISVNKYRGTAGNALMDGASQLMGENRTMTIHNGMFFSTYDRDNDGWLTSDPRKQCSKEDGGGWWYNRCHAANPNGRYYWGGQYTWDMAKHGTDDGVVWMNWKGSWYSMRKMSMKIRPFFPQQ
As a reminder, the inhibition is the drop in the measured response relative to a control, in per cent. Regarding `O=C(COC(=O)/C=C/c1ccc(OC(F)F)cc1)NC1CCCCC1`, the inhibition was 6.67%.

In the case of `C#CCNc1ccc(C(=O)OCC)cc1`, the inhibition was 4.2%.

Regarding `CN1C(=O)c2cccc3c(N)ccc(c23)C1=O`, the inhibition was 8.6%.

For `COc1cccc(N2CC(NS(=O)(=O)c3cccs3)CC2=O)c1` (centres undefined), the inhibition was -2.24%.

Take `Cc1cc2nc3c(=O)[nH]c(=O)nc-3n(C[C@H](O)[C@H](O)[C@H](O)CO)c2cc1C`: the inhibition was 12.4%.

Consider `Cc1cc2nc3c(=O)n(Cc4ccccc4)c(=O)[nH]c3nc2cc1N`, for which the inhibition was -4.98%.

In the case of `CCOc1ccc(Nc2oc(Cc3ccccc3)nc2C#N)cc1`, the inhibition is -10.1%.

On to `c1cc(-c2nn[nH]n2)ccc1CN1CCCCC1`, for which the inhibition is -9.04%.

In the case of `Cc1nn(C)cc1N1C(=O)c2cccc3c(N)ccc(c23)C1=O`, the inhibition was 1.67%.

Regarding `O=C(/C=C/c1ccccc1[N+](=O)[O-])NCC1CCCO1` (centres undefined), the inhibition is 6.91%.

`COc1ccc(N=Nc2c(-c3ccc(OC)cc3)[nH]oc2=O)cc1`: the inhibition is -6.55%.

In the case of `CC(C)(C)c1cc(CN2CCN(CCC#N)CC2)cc(C(C)(C)C)c1O`, the inhibition is 0.66%.

For the compound `Oc1ccc2ccc3cccc[n+]3c2c1`, the inhibition is -23.9%.

For `O=C(Nc1ccon1)c1sc2ccccc2c1Cl`, the inhibition is -2.1%.

`Cn1c(CC(=O)NNC(=O)c2ccccc2F)nc2ccccc21`: the inhibition was -5.95%.

Take `O=C(CSc1nnc(-c2ccccn2)n1-c1ccc(Cl)cc1)Nc1ccccc1-c1ccccc1`: the inhibition was -2.23%.

On to `O=C(NCc1ccccc1)c1cccc(NC(=O)C2CCCCC2)c1`, for which the inhibition is 0.56%.

Turning to `COc1ccc(S(=O)(=O)c2c[nH]c(=S)[nH]c2=O)cc1Cl`, the inhibition is -4.35%.

As for `CN1c2ccc(C=O)c3c(C=O)ccc(c23)N(C)C1(C)C`, the inhibition was -6.98%.

For the compound `COc1cc(C(=S)N2CCOCC2)ccc1O`, the inhibition was 6.48%.

Consider `COc1ccc(-c2nc(CCNC(=O)c3ccc(Br)o3)cs2)cc1`, for which the inhibition is -3.63%.

`O=C(COC(=O)c1ccc([N+](=O)[O-])cc1Cl)NC(=O)c1ccccc1`: the inhibition is 1.45%.

In the case of `OC(c1ccccc1)c1nc(-c2cnc3ccccc3c2)cs1` (centres undefined), the inhibition is 3.54%.

As for `Cc1nnc2n1N=C(c1ccc3c(c1)NC(=O)CO3)CS2`, the inhibition is -7.74%.
